From PubChem
Most compounds without a hit are left out; they make up all but 21% or so of the library.
CHX counter: counter-screen for Shiga toxin inhibitors: cycloheximide protein synthesis inhibition; AID 2314; cell reporter, cycloheximide protein synthesis inhibition counterscreen; max response, %; actives 12% (n = 300,000); in the data active means max response mostly above about 13%, no sharp cut-off; inactive means mostly below about 14%; further: read at 38.3 µM for the half of the compounds with a filed dose; 0% is about no effect
Shiga inhibitor: inhibitors of Shiga toxin in Vero cells; Vero cells, Shiga toxin protein synthesis inhibition reporter; inhibition, % at 38.7 µM; actives 9.2% (n = 290,000); AID 2315; in the data active means inhibition mostly above about 28%, no sharp cut-off; inactive means mostly below about 43%; further: 0% is about no effect
NS1 function inh: blocks influenza NS1 protein function. Potency, µM (highest dose often 46.1 µM), inactives show at the top dose activity, positive = more growth. actives 0.4% (n = 270,000). AID 2326; calls by dose curve; further: potency means the concentration at half of the fitted maximal effect; actives are rising curves; nearly all actives have a fitted effect of over 50% in size
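Growth recovery, yeast-based: influenza A NS1 expressed in S. cerevisiae causes slow growth, and suppressors are detected by OD600. The parent strain without NS1 is used as positive control.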
SARS PLP yeast: blocks SARS-CoV papain-like protease in a yeast assay; S. cerevisiae expressing SARS-CoV PLpro, growth rescue; actives 0.19% (n = 330,000); AID 485353; Potency, µM (titrated, usually from 32.9 µM), without a hit: at the highest dose activity, positive = growth rescue, hits mostly activators; calls by dose curve; further: potency means the concentration at half of the fitted maximal effect; 0% is about no effect; nearly all actives have a fitted effect of over 55% in size
Pf growth 48h: P. falciparum growth inhibition at 48 hours (one generation). Potency, µM (highest dose often 28.7 µM), without a hit: at the highest dose activity change, negative = inhibition, hits mostly inhibitors. actives 5.9% (n = 310,000). AID 504832. P. falciparum luciferase growth in erythrocytes, 48 h; further: potency means the concentration at half of the fitted maximal effect; on the % scale 0 is the no-effect control and ±100 the full control effect
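Erythrocytes infected with P. falciparum carrying an integrated firefly luciferase reporter (2% hematocrit, 0.1% parasitemia final) were exposed to compounds in RPMI 1640 with 0.5% Albumax at 37 C, 5% CO2. Growth inhibition was scored as reduced luminescence.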
Pf growth 96h: P. falciparum growth inhibition at 96 hour, primary screen for plastid delayed-death inhibitors; P. falciparum luciferase reporter growth, 96 h; Potency, µM (highest dose often 28.7 µM), without a hit: at the highest dose activity change, negative = inhibition, hits mostly inhibitors; actives 6.9% (n = 320,000); AID 504834; further: potency means the concentration at half of the fitted maximal effect; on the % scale 0 is the no-effect control and ±100 the full control effect
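96 h incubation, 37 C, 5% CO2, of luciferase-reporter P. falciparum-infected RBCs (2% hematocrit, 0.05% parasitemia final) with test compounds; endpoint luminescence.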
* hit, by the source's call; i = inactive; ? = inconclusive; / = no result given; [ ] = another dose, or the depositor's remark. Unless noted, the call rests on the fitted dose curve; in most records, active means well fitted inhibition curve with a large enough effect; inconclusive means small, poorly fitted or top-dose-only effect, or another doubt; inactive means no such curve, though single readings can be large or run the other way.

SMILES | CHX counter | Shiga inhibitor | NS1 function inh | SARS PLP yeast | Pf growth 48h | Pf growth 96h
CCOC(=O)c1oc2nc(CC(C)C)c3c(c2c1N)CCC3 | -3.2 | -9.5 | 3.6% | -2.1% | ? | 7.38µM*
COc1cc(CN(C)CC2CCCN(CCc3ccc(F)cc3)C2)c(Cl)cc1O (stereo unspecified) | -3.4 | 1.8 | 18.8% | 0.2% | 11.7µM* | ?
Cc1cccc(C(=O)N/N=C/c2ccc3c(c2)OCO3)n1 | 17.6 | 40.8 | -13.1% | -2.1% | 13.3% | 203.8%
O=S(=O)(NCCN1CCOCC1)c1cc(Cl)c(Cl)cc1Cl | -0.4 | -14.1 | -10.4% | -0.1% | -1.3% | 13.1µM*
CC(C)(CO)Nc1nc(Cl)nc(NC2CCCCC2)n1 | 20.3* | 27.3 | -2.9% | 1.4% | 16.1% | -4.0%
O=C(N/N=C/c1ccc(N2CCOCC2)s1)c1ccccc1Br | 17.0 | 54.0 | / | 0.5% | 4.3% | ?
COC(=O)c1ccccc1NC(=O)Nc1ccc2c(c1)OCO2 | 16.4* | 61.3 | -1.0% | 11.3% | / | 103.7%
C=C(C)/C=N/NC(=S)Nc1ccc(S(=O)(=O)N2CCOCC2)cc1 | -0.7 | -1.5 | 4.6% | 2.6% | ? | ?
CC(C)CC(c1nnnn1C1CCCC1)N1CCN(c2ccccc2F)CC1 (stereo unspecified) | -2.9 | -5.2 | -46.7% | 5.4% | 0.0% | 38.4%
Cc1ccccc1/C=C/C1=NCCN1 | / | / | -7.2% | / | ? | 2.5%
Cn1c(/C=C/c2cccc([N+](=O)[O-])c2)c([N+](=O)[O-])c(=O)n(C)c1=O | -1.4 | -21.5 | -8.3% | -4.0% | ? | ?
O=C(N/N=C/c1cccnc1)C1CCCCC1 | 22.6 | -2.8 | / | 6.8% | 6.4% | 19.5%
COc1cccc(NC(=O)CCCn2nc(C)c3c(C)n(-c4ccccc4)nc3c2=O)c1 | -2.6 | 0.7 | -0.3% | 0.2% | -10.5% | ?
COc1cc2c(cc1OC)-c1cc3ccc(OC)c(OC)c3c[n+]1CC2 | / | / | / | / | 0.185µM* | 0.165µM*
C=CCNC(=O)/C(C#N)=C/c1c(C)nn(-c2ccc(Cl)cc2)c1Cl | -1.2 | -10.1 | 5.2% | -32.6% | -16.7% | ?
COc1ccccc1/C=C/C=N/Nc1cccc(C(=O)O)c1 | 41.6* | 131.8* | -43.0% | -1.3% | 247.2% | i
O=C(COC(=O)c1ccc2ccccc2c1O)NCC(F)(F)F | 22.3* | 69.3* | 7.2% | -1.9% | 23.9% | 18.1%
O=C(Nc1cccc(-c2nc3ccccc3o2)c1)c1cccnc1 | 19.5 | -3.5 | / | -1.8% | 3.8% | 18.0%
O=C(OCC(=O)c1ccco1)c1ccc2ncsc2c1 | 29.3* | 58.5 | -10.9% | -3.8% | 43.1% | /
Nc1cc(-c2cccc([N+](=O)[O-])c2)[nH]n1 | 16.5* | 2.5 | 9.3% | -2.1% | 12.8% | 56.0%
Cc1c(NC(=O)C(Sc2ccccc2)c2ccccc2)cccc1[N+](=O)[O-] (stereo unspecified) | 6.4 | -18.0 | -11.6% | -0.1% | ? | 14.3%
Cc1cc(=O)oc2cc(OCC(=O)Nc3ccc(N4CCC(C)CC4)cc3)ccc12 | -3.6 | 5.1 | 2.2% | -20.1% | ? | ?
Cc1ccc(C(=O)NC(=S)Nc2cccnc2Cl)cc1 | 46.7* | 90.8* | -3.0% | -4.7% | 79.5% | 20.5%
CC(=O)Nc1ccc(NC(=O)c2ccc(Cn3cc(Cl)cn3)cc2)cc1 | -1.5 | -9.1 | 1.9% | -3.0% | -6.1% | ?
O=C1C(=C(O)c2ccccc2)C(=O)c2ccccc21 | 14.2* | 23.7 | -15.9% | 0.3% | ? | -7.0%
SMILES | CHX counter | Shiga inhibitor | NS1 function inh | SARS PLP yeast | Pf growth 48h | Pf growth 96h
CCc1ccc(NC(=O)CSc2nnc(C)c(=O)n2N)cc1 | -1.8 | -15.8 | 18.0% | ? | -5.3% | 16.8%
CC1CCCN(S(=O)(=O)c2ccc3c(c2)n(C)c(=O)c(=O)n3C)C1 (stereo unspecified) | 0.8 | 7.1 | -1.5% | 1.4% | 8.7% | -13.2%
O=C(c1cnn(-c2nc3ccccc3s2)c1)c1ccccc1O | 30.5* | 47.3* | -2.5% | 5.0% | 89.0% | ?
C[n+]1ccccc1/C=C1\Sc2ccccc2N1CCO | -3.0 | -6.3 | -5.6% | -1.0% | ? | 2.08µM*
O=C(c1ccc(-c2cccc(C(F)(F)F)c2)o1)N1CCCC(C(F)(F)F)C1 (stereo unspecified) | / | / | / | 2.4% | -9.8% | ?
O=C(CCn1cnc2ccccc2c1=O)Nc1ccc2c(c1)OCCO2 | 14.4* | 73.4* | -2.9% | 3.7% | 40.4% | 9.6%
COc1ccc(NC(=O)c2ccc(C)cc2Cl)c([N+](=O)[O-])c1 | 36.7* | i | 6.5% | ? | 101.7% | 3.7µM*
CSS(=O)(=O)c1cccc2cccnc12 | 2.1 | 23.0 | -56.1% | -4.3% | -12.2% | -6.4%
